# Bioassay records deposited in PubChem BioAssay by National Center for Advancing Translational Sciences (NCATS).
# An excerpt weighted towards active compounds, which were near 12% of everything screened.
# SARS PLpro yeast: inhibitors of SARS-CoV papain-like protease in yeast; S. cerevisiae expressing SARS-CoV PLpro, growth rescue; Potency, µM (doses to about 32.9 µM), inactives show at the highest dose activity, positive = growth rescue, actives largely listed as activators; 330,000 tested, 0.19% active; calls by dose curve; further: 0% is about no effect; nearly all actives have a fitted effect of over 55% in size
# AmpC no deterg: inhibitors of E. coli AmpC beta-lactamase without detergent; Potency, µM (titrated, usually from 57.1 µM), without a hit: at the highest dose activity change, negative = inhibition, most hits filed as inhibitors; AID 485341; AmpC nitrocefin hydrolysis, absorbance 480 nm, 0.0001% Triton; 330,000 tested, 0.52% active;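 further: plate controls were no compound for no effect and no enzyme for full effect; nearly all actives have a fitted effect of over 20% in size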
# Target sequence (P00811 whole entry, looked up): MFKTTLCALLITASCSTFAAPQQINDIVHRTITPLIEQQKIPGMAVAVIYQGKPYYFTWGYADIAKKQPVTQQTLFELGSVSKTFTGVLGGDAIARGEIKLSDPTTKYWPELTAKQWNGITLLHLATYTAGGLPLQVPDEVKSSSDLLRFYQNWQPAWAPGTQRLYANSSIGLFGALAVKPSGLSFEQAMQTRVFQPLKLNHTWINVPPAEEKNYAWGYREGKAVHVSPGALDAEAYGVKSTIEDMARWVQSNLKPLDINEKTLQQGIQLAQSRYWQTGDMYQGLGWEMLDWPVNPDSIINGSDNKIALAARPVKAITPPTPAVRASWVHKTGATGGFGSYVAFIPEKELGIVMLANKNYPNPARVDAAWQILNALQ
#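 20 mM phosphate pH 7.0 + 0.01% (detergent screen) or 0.0001% Triton X-100; 5.3 nM AmpC reagent; cpd preinc 15 min RT; nitrocefin (800 uM stock) to start; A480 q20 s × 4 min; Activity was normalised to no-enzyme and no-compound control wells.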
# Pf growth 96h: P. falciparum growth inhibition at 96 hours. AID 504834. P. falciparum luciferase reporter growth, 96 h. 320,000 tested, 6.9% active. Potency, µM (top dose mostly 28.7 µM), for inactives: top-dose activity change, negative = inhibition, hits mostly inhibitors; further: on the % scale 0 is the no-effect control and ±100 the full control effect
#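 Plates of compound plus infected erythrocytes (2% hematocrit, 0.05% parasitemia final) incubate 96 hours, 37 C, 5% CO2. Detection reagent added; reduced luminescence from the parasites' luciferase reporter flags inhibition.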
# AmpC detergent: inhibitors of E. coli AmpC beta-lactamase with detergent | P00811 | AmpC hydrolysis of nitrocefin, absorbance 480 nm, 0.01% Triton | Potency, µM (titrated, usually from 114 µM), inactives show top-dose activity change, negative = inhibition, actives largely listed as inhibitors | 370,000 tested, 0.041% active | AID 485294;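 further: 0% = no-compound wells and -100% = no-enzyme wells; nearly all actives have a fitted effect of over 25% in size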
#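 20 mM phosphate pH 7.0 + 0.01% (detergent screen) or 0.0001% Triton X-100; 5.3 nM AmpC reagent; cpd preinc 15 min RT; nitrocefin (800 uM stock) to start; A480 q20 s × 4 min; Activity was normalised to no-enzyme and no-compound control wells.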
# Sm TGR block: blocks Schistosoma mansoni thioredoxin glutathione reductase. Q962Y6. purified TGR, DTNB reduction, TNB absorbance 405 nm. Potency, µM (highest dose often 114 µM), for the others: top-dose activity change, negative = inhibition, most hits filed as inhibitors. 360,000 tested, 3% active; further: on the % scale 0 is the no-effect control and ±100 the full control effect; nearly all actives have a fitted effect of over 60% in size
#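 Kinetic colorimetric format: TGR-catalysed, NADPH-driven DTNB reduction monitored via TNB absorbance. Enzyme dispensed at 20 nM; compound exposure 15 min at room temperature before reaction start.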
# Pf growth 48h: P. falciparum growth inhibition at 48 hours (one generation). P. falciparum luciferase growth in erythrocytes, 48 h. Potency, µM (highest dose often 28.7 µM), without a hit: top-dose activity change, negative = inhibition, actives largely listed as inhibitors. 310,000 tested, 5.9% active; further: on the % scale 0 is the no-effect control and ±100 the full control effect
#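 Parasite viability was followed by luminescence of a genomically integrated firefly luciferase. Cultures held 0.1% parasitemia at 2% hematocrit (final), incubated under 5% CO2 at 37 C.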
# The depositor's hits bear a star; ? = inconclusive; . = not tested or not shown; [ ] = dose if it differs, or a comment. Unless noted, the call rests on the fitted dose curve; in most records, active means well fitted curve in the direction sought with a large enough effect; inconclusive means small, poorly fitted or top-dose-only effect, or another doubt; inactive means no such curve, though single readings can be large; an effect the other way counts as inactive or inconclusive. Potency means the concentration at half of the fitted maximal effect.
SMILES,SARS PLpro yeast,AmpC no deterg,Pf growth 96h,AmpC detergent,Sm TGR block,Pf growth 48h
Cc1ccc(S(=O)(=O)N(C)c2ccc(OC(C)C(=O)N(C)c3ccccc3)cc2)cc1 (stereo not drawn),-3.6%,109.0%,?,?,2.3%,?
COc1cccc(CN(Cc2cccnc2)S(=O)(=O)c2ccc(-n3cnnn3)c(C)c2)c1OC,5.9%,133.3%,.,6.4%,0.9%,11.7µM*
Cc1ccc(NC(=O)C2CCCCC2)cc1C,4.8%,-22.6%,30.6%,?,6.4%,?
N#CC1=C(N)Oc2ccc3ccccc3c2C1c1cccnc1 (stereo not drawn),-0.4%,-14.1%,0.0%,1.9%,39.8µM*,-21.9%
CC(=O)c1ccc(N2CCN(C(=O)c3cc4c(C)nc5ccccc5c4o3)CC2)cc1,1.9%,-16.0%,?,-13.2%,2.4%,5.1%
Cn1cc(/C=C/C(=O)c2ccccc2)c2ccccc21,-4.1%,-14.8%,34.7%,1.2%,-18.5%,-4.2%
COc1ccc(N2CCN(C(=O)Cn3c(=O)[nH]c4ccccc4c3=O)CC2)cc1,0.9%,-2.4%,10.4µM*,-7.7%,?,11.8%
CCO[C@@H]1OC(C(=O)N2CCN(Cc3ccc4c(c3)OCO4)CC2)=C[C@H](c2cn(C(C)=O)c3ccccc23)[C@H]1CCCO,-0.4%,214.6%,4.15µM*,10.2%,-15.0%,1.31µM*
Cc1ccc(/C=C/C(=O)Nc2nnc(C)s2)o1,3.3%,-15.4%,-25.7%,0.1%,?,64.2%
COc1cc(/C=C2\CCCc3c2nc2ccccc2c3C(=O)O)cc([N+](=O)[O-])c1O,-0.3%,-20.0%,25.7%,-2.0%,-23.4%,14.0%
Clc1ccc(C2C3=C(Nc4ncnn42)c2ccccc2CC3)cc1 (stereo not drawn),14.9%[6.58 µM],-0.6%,?,-6.6%,-21.1%,.
Cc1ccc(OCc2cc(C(=O)N3CCN(C4CCCCC4)CC3)no2)cc1C,-3.4%,152.9%,37.2%,0.8%,-3.3%,?
N#Cc1ccc(-c2ccc(C3Nc4ccccc4C(=O)N3O)o2)cc1 (stereo not drawn),1.9%,-27.1%,?,7.6%,5.01µM*,?
C=CCN(CC=C)S(=O)(=O)c1ccc(NC(=S)NC(=O)c2ccc(-c3ccccc3)cc2)cc1,0.3%,-23.3%,.,-0.7%,-5.6%,1.47µM*
COc1ccc(-c2nc(CN3CCN(C(=O)c4ccco4)CC3)c(C)o2)cc1OC,16.5%,85.0%,17.8%,1.4%,28.2µM*,?
O=C1COc2ccc(S(=O)(=O)CCC(=O)NC3CCCCC3)cc2N1,-0.7%,-15.6%,-2.3%,0.8%,-12.8%,-28.6%
CC(=O)c1c(O)n(C)c(=S)n(-c2ccccc2)c1=O,-1.0%,-10.0%,19.7%,0.2%,1.4%,1.2%
COc1cc(/C=C2\CCCc3c2nc2ccccc2c3C(=O)O)cc(OC)c1O,0.7%,-16.7%,4.1%,-7.8%,20µM*,-2.2%
CN(CC(=O)Nc1c(Cl)cccc1Cl)C(=O)c1ccccc1SCC(=O)N1CCCC1,10.4%,-4.2%,?,0.7%,-26.9%,3.0%
O=C(Nc1ccccc1)c1cccc(N2C(=O)C3C4CC(C(Br)C4Br)C3C2=O)c1 (stereo not drawn),-0.2%,-14.4%,?,3.0%,-16.0%,1.47µM*
COc1ccc(CCN2C(=S)NC3CC2(C)Oc2ccc([N+](=O)[O-])cc23)cc1OC (stereo not drawn),5.6%,9.5%,11.7µM*,?,-3.7%,.
Cc1ccc(-c2csc(NC(=O)c3ccco3)n2)cc1C,-16.2%,-30.7%,0.586µM*,-8.5%,1.2%,20.5%
CCC(=O)N1CCc2cc(CNC(=O)C(CC)c3ccccc3)ccc21 (stereo not drawn),.,.,.,8.6%,5.7%,.
C[C@@]12C(=O)N(c3cccc(Cl)c3)C(=O)N1[C@@H]1c3ccccc3OC[C@@H]1[C@H]2c1ccccc1,-0.8%,-12.9%,.,.,.,.
Cc1cccc(N(CC(=O)NCC2CCCO2)C(=O)CCC(=O)Nc2nccs2)c1 (stereo not drawn),2.0%,15.0%,-5.0%,3.2%,9.3%,-3.2%
